Data from PubChem BioAssay (NCATS).
Values joined by “and” are separate entries in the source; they are usually repeats but may differ in a detail not shown here. Equal entries are not always repeated. Inconclusive results are not listed. Active and inactive are the calls of the source. Unless noted, calls follow the shape of the full dose curve.

Assays:
[1] = target: Bile acid receptor (Homo sapiens) (UniProt Q96RI1); test: qHTS assay for small molecule agonists of farnesoid X receptor signaling (AID 588527); settings: HEK293T FXR-UAS-bla, beta-lactamase ratio, 16 h; activation: stronger effect = higher value;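 also: series mostly up to about 77 µM; 0% = vehicle basal and 100% = reference agonist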
Sequence of Bile acid receptor (Homo sapiens) (Q96RI1 whole entry, looked up): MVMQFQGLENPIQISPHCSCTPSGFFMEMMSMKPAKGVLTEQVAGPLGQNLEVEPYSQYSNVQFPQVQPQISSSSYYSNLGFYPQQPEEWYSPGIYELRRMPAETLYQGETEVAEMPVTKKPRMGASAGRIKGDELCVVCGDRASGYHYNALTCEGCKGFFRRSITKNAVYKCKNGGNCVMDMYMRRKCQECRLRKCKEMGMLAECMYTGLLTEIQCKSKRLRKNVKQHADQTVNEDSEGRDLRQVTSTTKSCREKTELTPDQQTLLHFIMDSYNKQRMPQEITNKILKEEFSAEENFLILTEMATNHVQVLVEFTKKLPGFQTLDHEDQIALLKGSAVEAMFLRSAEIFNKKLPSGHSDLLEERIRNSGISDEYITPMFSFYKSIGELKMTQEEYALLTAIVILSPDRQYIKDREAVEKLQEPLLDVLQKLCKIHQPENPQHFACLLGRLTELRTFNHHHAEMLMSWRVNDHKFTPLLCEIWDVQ
How it was run: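 FXR-UAS-bla HEK293T, 10% dialyzed FBS; cpds up to 92 uM titration, 16 h 37 C; CCF4 dye 2 h RT; fluorescence. Normalized to chenodeoxycholic acid 100 uM (100%) and DMSO (0%); Hill fit gives EC50, efficacy.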

[2] = target: Peroxisome proliferator-activated receptor gamma (Homo sapiens) (UniProt P37231); test: qHTS assay for small molecule antagonists of peroxisome proliferator-activated receptor gamma signaling (AID 588537; active = well fitted inhibition curve with a large enough effect in the signal ratio, with a control signal flat, not every such curve was filed as active; the % refers to the signal ratio;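 also: reporter cells co-stimulated with 50 nM rosiglitazone agonist during compound treatment; % of control where 0% means no effect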)
Sequence of Peroxisome proliferator-activated receptor gamma (Homo sapiens) (P37231 whole entry, looked up): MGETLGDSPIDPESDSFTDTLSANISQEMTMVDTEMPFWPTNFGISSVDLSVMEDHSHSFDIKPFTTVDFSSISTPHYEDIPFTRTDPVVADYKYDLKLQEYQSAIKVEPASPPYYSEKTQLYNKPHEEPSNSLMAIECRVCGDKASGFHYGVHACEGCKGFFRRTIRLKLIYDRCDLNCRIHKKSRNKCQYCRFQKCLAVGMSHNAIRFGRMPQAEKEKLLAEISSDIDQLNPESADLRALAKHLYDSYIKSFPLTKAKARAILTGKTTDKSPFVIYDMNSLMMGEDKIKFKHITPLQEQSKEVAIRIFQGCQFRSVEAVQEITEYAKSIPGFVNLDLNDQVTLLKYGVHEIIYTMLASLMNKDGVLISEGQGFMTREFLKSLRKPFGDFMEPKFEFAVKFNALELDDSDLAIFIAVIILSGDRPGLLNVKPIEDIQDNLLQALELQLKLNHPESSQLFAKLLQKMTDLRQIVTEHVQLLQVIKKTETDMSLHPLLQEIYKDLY
How it was run: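 Inhibitors of agonist-stimulated UAS-bla reporter activity were sought in HEK293 cells; rosiglitazone (50 nM) defined full signal and DMSO baseline. Curves fitted to Hill model gave IC50 and efficacy.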

[3] = qHTS assay for small molecule activators of the p53 signaling pathway (AID 651743; active = well fitted activation curve with a large enough effect in the signal ratio, not every such curve was filed as active; the % refers to the signal ratio; also: series mostly up to about 92 µM; % of control where 0% means no effect); settings: HCT-116 p53RE-bla, beta-lactamase FRET ratio, 16 h; activation: stronger effect = higher value
How it was run: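 Screen for p53 pathway agonists uses stably transfected p53RE-bla HCT-116 cells, 4,000 per well, treated 16 h at 37 C with compounds in DMSO.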

[4] = target: Glucocorticoid receptor (Homo sapiens) (UniProt P04150); test: qHTS assay for small molecule agonists of glucocorticoid receptor signaling (AID 588532; active = well fitted curve in the direction sought with a large enough effect in the signal ratio, with a control signal flat; the % refers to the signal ratio;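 also: 100% = dexamethasone at 0.1 µM and 0% = DMSO only wells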); settings: HeLa MMTV-bla, beta-lactamase ratio, agonist, 18 h; activation: stronger effect = higher value, percent of dexamethasone control, DMSO zero
Sequence of Glucocorticoid receptor (Homo sapiens) (P04150 whole entry, looked up): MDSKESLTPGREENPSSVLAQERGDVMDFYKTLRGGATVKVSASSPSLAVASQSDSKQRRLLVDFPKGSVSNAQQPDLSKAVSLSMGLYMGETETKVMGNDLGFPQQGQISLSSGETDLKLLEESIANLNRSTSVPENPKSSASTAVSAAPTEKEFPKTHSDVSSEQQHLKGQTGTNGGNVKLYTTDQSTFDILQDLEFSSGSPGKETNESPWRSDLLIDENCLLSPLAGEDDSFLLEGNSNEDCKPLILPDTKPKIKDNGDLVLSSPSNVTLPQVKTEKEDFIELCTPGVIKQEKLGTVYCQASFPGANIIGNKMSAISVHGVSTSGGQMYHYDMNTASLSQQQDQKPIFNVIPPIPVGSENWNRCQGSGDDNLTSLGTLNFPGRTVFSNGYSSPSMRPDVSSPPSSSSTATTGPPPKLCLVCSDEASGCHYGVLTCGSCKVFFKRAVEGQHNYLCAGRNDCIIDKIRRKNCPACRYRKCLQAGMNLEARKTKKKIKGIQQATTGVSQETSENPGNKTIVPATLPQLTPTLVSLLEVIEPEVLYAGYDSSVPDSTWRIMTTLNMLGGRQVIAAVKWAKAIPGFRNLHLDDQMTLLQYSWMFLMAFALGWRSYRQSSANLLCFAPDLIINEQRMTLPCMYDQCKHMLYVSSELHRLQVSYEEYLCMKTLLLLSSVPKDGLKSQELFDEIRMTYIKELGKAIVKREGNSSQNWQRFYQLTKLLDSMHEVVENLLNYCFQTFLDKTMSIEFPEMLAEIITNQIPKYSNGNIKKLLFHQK
How it was run: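 Using MMTV-bla HeLa cells in medium with 1% stripped FBS and 25 mM HEPES, compounds were titrated and incubated overnight-length (18 h). Beta-lactamase cleavage of CCF4 was quantified by dual-emission fluorescence.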

[5] = target: Glucocorticoid receptor (Homo sapiens) (UniProt P04150); test: qHTS assay for small molecule antagonists of glucocorticoid receptor signaling (AID 588533; active = well fitted inhibition curve with a large enough effect in the signal ratio, with a control signal flat, not every such curve was filed as active; the % refers to the signal ratio;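 also: cells stimulated with 2 nM dexamethasone as agonist; % is scaled to controls: 0 for no effect and ±100 for the full control effect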)
How it was run: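 Antagonist-mode qHTS: compound titrations added to GRE-bla HeLa cells, then dexamethasone 2 nM final; 18 h, 37 C. CCF4 FRET fluorescence normalized to dexamethasone and DMSO; IC50 from Hill fit.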

[6] = target: Peroxisome proliferator-activated receptor delta (Homo sapiens) (UniProt Q03181); test: qHTS assay for small molecule agonists of peroxisome proliferator-activated receptor delta signaling (AID 588534);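 also: 0% = DMSO basal wells and 100% = positive control agonist at 10 µM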
Sequence of Peroxisome proliferator-activated receptor delta (Homo sapiens) (Q03181 whole entry, looked up): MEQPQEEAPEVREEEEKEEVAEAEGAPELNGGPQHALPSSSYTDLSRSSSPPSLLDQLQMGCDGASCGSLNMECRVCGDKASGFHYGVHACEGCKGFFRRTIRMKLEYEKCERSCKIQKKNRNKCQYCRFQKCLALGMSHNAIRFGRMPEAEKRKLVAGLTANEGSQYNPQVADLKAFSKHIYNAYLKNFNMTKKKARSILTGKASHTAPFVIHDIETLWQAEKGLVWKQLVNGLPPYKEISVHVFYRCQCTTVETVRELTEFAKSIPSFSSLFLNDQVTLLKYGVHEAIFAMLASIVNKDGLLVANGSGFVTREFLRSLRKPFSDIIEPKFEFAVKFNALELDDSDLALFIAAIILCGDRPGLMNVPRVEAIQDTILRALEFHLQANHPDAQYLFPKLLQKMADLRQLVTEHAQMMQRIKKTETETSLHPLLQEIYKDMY
How it was run: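 Reporter cells were plated and held 5 hrs at 37 C before compounds were added. After 18 hrs at 37 C, CCF4 dye was loaded for 2 hrs at RT and fluorescence measured.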

[7] = qHTS assay for small molecule antagonists of peroxisome proliferator-activated receptor delta signaling (AID 588535; active = well fitted inhibition curve with a large enough effect in the signal ratio, with a control signal flat, not every such curve was filed as active; the % refers to the signal ratio;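 as to max response: cells co-treated with a PPAR-delta agonist as stimulator during compound exposure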); settings: HEK293T PPARd-UAS-bla, beta-lactamase FRET ratio, 18 h; 460 nm channel
How it was run: (§1)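 Cell-based beta-lactamase assay in antagonist mode: 4000 HEK293T PPAR-delta-UAS-bla cells per well, 5 hr preincubation then 18 hr compound incubation at 37 C. IC50 obtained by Hill equation fitting.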

[8] = target: Peroxisome proliferator-activated receptor delta (Homo sapiens) (UniProt Q03181); test: as above
How it was run: as §1

[9] = target: Peroxisome proliferator-activated receptor gamma (Homo sapiens) (UniProt P37231); test: qHTS assay for small molecule agonists of peroxisome proliferator-activated receptor gamma signaling (AID 588536; active = well fitted curve in the direction sought with a large enough effect in the signal ratio, with a control signal flat, not every such curve was filed as active; the % refers to the signal ratio;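 also: 0% = DMSO basal wells and 100% = rosiglitazone at 2 µM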)
How it was run: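 PPAR-gamma-UAS-bla HEK293 cells in medium with 1% charcoal/dextran-treated FBS were exposed to compounds for 16 h at 37 C. Beta-lactamase activity was read with CCF4 substrate (405 nm excitation, 460/530 nm emission).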

[10] = target: Vitamin D3 receptor (Homo sapiens) (UniProt P11473); test: qHTS assay for small molecule antagonists of vitamin D receptor signaling (AID 588541);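 also: receptor activated by calcitriol during compound treatment; series mostly up to about 77 µM; % is scaled to controls: 0 for no effect and ±100 for the full control effect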
Sequence of Vitamin D3 receptor (Homo sapiens) (P11473 whole entry, looked up): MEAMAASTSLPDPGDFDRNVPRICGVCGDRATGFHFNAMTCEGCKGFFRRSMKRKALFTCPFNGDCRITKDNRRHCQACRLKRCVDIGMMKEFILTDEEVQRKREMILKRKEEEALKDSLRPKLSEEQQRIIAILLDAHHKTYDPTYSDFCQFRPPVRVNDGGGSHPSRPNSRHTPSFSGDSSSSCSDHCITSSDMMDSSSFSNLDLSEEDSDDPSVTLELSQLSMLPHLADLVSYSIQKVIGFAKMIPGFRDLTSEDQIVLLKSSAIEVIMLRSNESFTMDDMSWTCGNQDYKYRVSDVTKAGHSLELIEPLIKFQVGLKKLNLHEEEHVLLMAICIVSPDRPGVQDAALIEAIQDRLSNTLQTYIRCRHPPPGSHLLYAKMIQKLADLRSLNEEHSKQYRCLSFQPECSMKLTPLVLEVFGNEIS
How it was run: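 Antagonist-mode beta-lactamase reporter assay: HEK293T VDR-UAS-bla cells were exposed to titrated compound alongside 1-alpha,25-dihydroxyvitamin D3 at 3 nM final for 16 h. Values were normalized to the 50 nM agonist control and DMSO basal, with IC50 and efficacy from Hill equation fits.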

[11] = qHTS assay for small molecule agonists of retinoid X receptor alpha signaling (AID 588544); settings: HEK293T RXRa-UAS-bla, beta-lactamase reporter, 18 h; 530 nm emission;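 as to activation: 0% = DMSO basal wells and 100% = reference agonist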
[12] = target: Retinoic acid receptor RXR-alpha (Homo sapiens) (UniProt P19793); test: as above
Sequence of Retinoic acid receptor RXR-alpha (Homo sapiens) (P19793 whole entry, looked up): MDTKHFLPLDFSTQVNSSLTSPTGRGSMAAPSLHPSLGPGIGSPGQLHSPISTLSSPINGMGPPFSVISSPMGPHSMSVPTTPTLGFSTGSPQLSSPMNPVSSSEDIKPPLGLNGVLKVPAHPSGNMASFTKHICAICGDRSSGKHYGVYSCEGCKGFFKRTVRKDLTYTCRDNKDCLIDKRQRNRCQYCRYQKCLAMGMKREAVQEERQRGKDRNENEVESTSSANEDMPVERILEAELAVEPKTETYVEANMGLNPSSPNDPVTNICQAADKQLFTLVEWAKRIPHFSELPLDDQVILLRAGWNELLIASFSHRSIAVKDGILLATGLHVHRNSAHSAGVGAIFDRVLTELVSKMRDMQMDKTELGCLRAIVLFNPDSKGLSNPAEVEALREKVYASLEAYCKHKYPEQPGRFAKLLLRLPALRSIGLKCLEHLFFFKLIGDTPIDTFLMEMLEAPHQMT

[13] = target: Thyroid hormone receptor beta (Homo sapiens) (UniProt P10828); test: qHTS assay for small molecule agonists of thyroid hormone receptor beta signaling (AID 588545);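 also: 0% = DMSO only and 100% = 10 nM T3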
Sequence of Thyroid hormone receptor beta (Homo sapiens) (P10828 whole entry, looked up): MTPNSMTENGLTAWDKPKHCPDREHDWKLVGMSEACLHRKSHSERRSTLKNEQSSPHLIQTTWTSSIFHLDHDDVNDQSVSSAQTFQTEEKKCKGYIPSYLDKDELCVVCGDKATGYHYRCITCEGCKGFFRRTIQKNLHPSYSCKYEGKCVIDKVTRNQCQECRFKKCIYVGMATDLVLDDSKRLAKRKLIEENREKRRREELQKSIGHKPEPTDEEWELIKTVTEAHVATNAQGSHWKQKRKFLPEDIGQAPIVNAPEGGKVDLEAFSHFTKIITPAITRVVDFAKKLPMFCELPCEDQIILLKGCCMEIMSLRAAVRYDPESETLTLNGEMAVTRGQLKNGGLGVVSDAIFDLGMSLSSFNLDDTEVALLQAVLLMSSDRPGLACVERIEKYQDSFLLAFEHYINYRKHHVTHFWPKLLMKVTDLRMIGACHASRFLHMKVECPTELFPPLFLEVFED
How it was run: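 TR-UAS-bla-GripTite HEK 293 cells in medium with 2% charcoal/dextran FBS, 0.1 mM NEAA and 1 mM sodium pyruvate were treated with titrated compounds for 18 hrs at 37 C. Beta-lactamase reporter was read with CCF4 dye (ex 405, em 460/530 nm); EC50 from Hill fits.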

[14] = qHTS assay for small molecule antagonists of retinoid X receptor alpha signaling (AID 588546; active = well fitted inhibition curve with a large enough effect in the signal ratio, with a control signal flat, not every such curve was filed as active; the % refers to the signal ratio;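 also: cells stimulated with 9-cis-retinoic acid as agonist; % is scaled to controls: 0 for no effect and ±100 for the full control effect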); settings: HEK293T RXRa-UAS-bla, beta-lactamase ratio, antagonist mode; measured here: W530 green channel, cytotoxicity proxy
How it was run: (§2)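 Beta-lactamase reporter inhibition, read as CCF4 fluorescence ratio (ex 405, em 460/530 nm) after 2 h at RT. HEK293T UAS-bla cells, 2500/well, were stimulated with 9-cis-RA at 500 or 100 nM final alongside test compound for 18 h at 37 C.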

[15] = target: Retinoic acid receptor RXR-alpha (Homo sapiens) (UniProt P19793); test: as above; settings: HEK293T RXRa-UAS-bla, beta-lactamase ratio, antagonist mode
How it was run: as §2

[16] = target: Thyroid hormone receptor beta (Homo sapiens) (UniProt P10828); test: qHTS assay for small molecule antagonists of thyroid hormone receptor beta signaling (AID 588547; active = well fitted inhibition curve with a large enough effect in the signal ratio, with a control signal flat, not every such curve was filed as active; the % refers to the signal ratio;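 also: cells stimulated with 0.4 nM T3 agonist during compound exposure; series mostly up to about 77 µM; % is scaled to controls: 0 for no effect and ±100 for the full control effect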); settings: TR-UAS-bla HEK293, beta-lactamase ratio, antagonist mode, 18 h
How it was run: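 Inhibition of T3-driven (0.4nM final) beta-lactamase reporter activity was measured over 0.59 nM to 92 uM compound after 18 h at 37 C. The cells were GripTite HEK293 TR-UAS-bla in charcoal/dextran-stripped serum, with CCF4 ratio read-out and IC50 from Hill fits.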

[17] = qHTS assay for small molecule activators of the nuclear factor-kappa B (NF-kB) signaling pathway (AID 651749; active = well fitted activation curve with a large enough effect in the signal ratio; the % refers to the signal ratio; also: series mostly up to about 77 µM; % of control where 0% means no effect); settings: NF-kB-bla ME-180 cells, beta-lactamase FRET ratio, 16 h; activation: stronger effect = higher value
How it was run: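 Stably transfected ME-180 line; NF-kB response element upstream of beta-lactamase. Treatment: compound or DMSO, 16 hr. Detection: fluorescent FRET substrate.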

[18] = qHTS assay for environmental chemicals that activate the Aryl hydrocarbon Receptor (AhR) signaling pathway (AID 651777; active = well fitted curve in the direction sought with a large enough effect; an effect the other way counts as inactive or inconclusive; also: % of control where 0% means no effect; nearly all actives have a fitted effect of over 15% in size); settings: 1A2-DRE human hepatoma cells, luciferase, 24 h; activation: stronger effect = higher value
How it was run: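 Measured luciferase activity, read 30 min after One-Glo addition at room temperature, from human hepatoma cells bearing a dioxin response element–CYP1A2 promoter reporter and exposed to compound for 24 hr at 37 C.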

[19] = target: Peroxisome proliferator-activated receptor alpha (Homo sapiens) (UniProt Q07869); test: qHTS assay for small molecule agonists of the peroxisome proliferator-activated receptor alpha (PPARalpha) signaling pathway (AID 651778; active = well fitted curve in the direction sought with a large enough effect; an effect the other way counts as inactive or inconclusive; also: % of control where 0% means no effect); settings: PathHunter PPARalpha complementation, chemiluminescence, 6 h; max response: stronger effect = higher value
Sequence of Peroxisome proliferator-activated receptor alpha (Homo sapiens) (Q07869 whole entry, looked up): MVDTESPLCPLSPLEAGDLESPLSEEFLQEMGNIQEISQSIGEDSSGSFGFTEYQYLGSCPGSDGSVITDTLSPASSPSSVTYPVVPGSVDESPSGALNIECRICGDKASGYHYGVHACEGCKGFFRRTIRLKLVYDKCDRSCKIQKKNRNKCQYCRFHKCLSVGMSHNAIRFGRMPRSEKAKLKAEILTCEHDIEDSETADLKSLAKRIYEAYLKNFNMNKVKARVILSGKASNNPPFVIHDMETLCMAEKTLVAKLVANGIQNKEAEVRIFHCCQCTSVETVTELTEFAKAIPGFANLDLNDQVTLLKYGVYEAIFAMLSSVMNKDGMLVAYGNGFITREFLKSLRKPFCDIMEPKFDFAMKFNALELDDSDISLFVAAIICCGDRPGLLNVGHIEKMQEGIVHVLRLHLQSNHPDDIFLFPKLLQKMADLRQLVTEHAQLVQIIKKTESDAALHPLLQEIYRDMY
How it was run: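 Chemiluminescence from complemented enzyme reported PPARalpha activation in cells after 6 hr of compound treatment at 37 C. The detection reagent was incubated for 60 min at room temperature, and compounds were scored as agonists.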

[20] = qHTS assay for small molecule agonists of the antioxidant response element (ARE) signaling pathway measured by Nrf2-dependant transcriptional activity - cell viability counter screen (AID 720653; active = well fitted curve in the direction sought with a large enough effect in the repeat runs; an effect the other way counts as inactive or inconclusive; also: % is scaled to controls: 0 for no effect and ±100 for the full control effect); settings: ARE-bla HepG2 viability, CellTiter-Glo ATP luminescence, 16 h; max response: stronger effect = lower value
How it was run: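 Cytotoxicity counter screen: intracellular ATP quantified by CellTiter-Glo luminescence in the same ARE-bla HepG2 plates, after 16 h compound exposure and a 2 h beta-lactamase substrate step.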

[21] = qHTS assay for cell viability of HEK293 cells (AID 743288; active = well fitted curve in the direction sought with a large enough effect; an effect the other way counts as inactive or inconclusive; also: % is scaled to controls: 0 for no effect and ±100 for the full control effect; nearly all actives have a fitted effect of over 50% in size); settings: ATP luminescence (CellTiter-Glo), 18 h; max response: stronger effect = lower value
How it was run: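 Luminescent ATP quantitation served as the viability read-out. Cells (parental HEK293, 2,000/well) received compounds after at least 5 h at 37 C and were exposed for 18 h before a 30 min room-temperature reagent step.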

[22] = qHTS assay for cell viability of the p53RE-bla HCT-116 cell line (AID 743292; active = well fitted curve in the direction sought with a large enough effect; an effect the other way counts as inactive or inconclusive; also: % is scaled to controls: 0 for no effect and ±100 for the full control effect; nearly all actives have a fitted effect of over 55% in size)
How it was run: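 Intracellular ATP of p53RE-bla HCT-116 cells measured by luciferase luminescence following 16 h compound incubation at 37 C; DMSO-only wells served as vehicle controls.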

[23] = target: Nuclear receptor subfamily 1 group I member 2 (Rattus norvegicus) (UniProt Q9R1A7); test: qHTS assay for small molecule activators of the rat pregnane X receptor (rPXR) signaling pathway (AID 651751; call rule not given here; also: 0% is about no effect); settings: rPXR reporter cells, luciferase (One-Glo), 24 h
Sequence of Nuclear receptor subfamily 1 group I member 2 (Rattus norvegicus) (Q9R1A7 whole entry, looked up): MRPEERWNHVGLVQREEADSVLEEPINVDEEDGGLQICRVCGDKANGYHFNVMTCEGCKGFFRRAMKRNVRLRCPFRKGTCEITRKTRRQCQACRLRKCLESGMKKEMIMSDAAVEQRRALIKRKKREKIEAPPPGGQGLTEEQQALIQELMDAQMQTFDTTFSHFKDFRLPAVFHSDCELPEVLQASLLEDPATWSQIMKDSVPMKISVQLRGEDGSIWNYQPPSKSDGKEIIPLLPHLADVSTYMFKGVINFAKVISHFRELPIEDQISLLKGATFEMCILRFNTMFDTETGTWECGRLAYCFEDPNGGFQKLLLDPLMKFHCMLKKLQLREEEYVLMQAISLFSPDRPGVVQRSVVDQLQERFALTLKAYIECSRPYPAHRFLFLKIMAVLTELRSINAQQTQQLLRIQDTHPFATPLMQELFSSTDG

[24] = qHTS assay for small molecule activators of the human pregnane X receptor (PXR) signaling pathway (AID 720659; call rule not given here; also: 0% is about no effect)

Nc1cccc(C(F)(F)F)c1
inactive: activation [1] -1.94% and -0.257% | Potency [2] | activation [3] -3.34%

Cc1cc(C)nc(Nc2ccccc2)n1
inactive: activation [4] -19% | Potency [5] | outcome [6] | Potency [8] | Potency [9] | Potency [2] | Potency [10] | Potency [12] | Potency [13] | max response [15] -45.9% | activity change % (negative = inhibition) [16] -4.91% | activation [3] -0.291% | activation [17] -2.63% | activation [18] 7.09% | max response [19] 5.23% | max response [20] -4.46% | max response [21] -15.1% | Potency [22] | max response [23] 11.4% | outcome [24]
-19.7%: max response [7]
1.3%: max response [11]
-7.16%: max response [14]
